# Bioassay records (PubChem)
# Six1-Eya2 blk = inhibitors of human Six1/Eya2 interaction; Q15475+O00167; AlphaScreen GST-Six1/His-Eya2 binding, biochemical; hits give low values; activity change, % (test concentration not listed); hit rate 0.56% among 360,000; AID 651725
#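 AlphaScreen with GST-Six1 and His-Eya2 (5X mix: 250 nM and 500 nM), glutathione donor and nickel acceptor beads; buffer 50 mM Tris pH 8.0, 300 mM NaCl, 1 mM TCEP; 1 h at 37 C in the dark.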
# CtBP-E1A inh = inhibitors of CtBP/E1A interaction; AlphaScreen GST-E1A/His-CtBP binding, 1536-well; hits give low values; hit rate 0.49% among 340,000; AID 651724; activity change, % (test concentration not listed)
#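 Homogeneous bead-based format: GST-tagged E1A captured on glutathione donor beads, His-tagged CtBP on nickel acceptor beads; compounds precede bead addition by 2 h at 37 °C.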
# L3MBTL1 inh = inhibitors of human L3MBTL1. Q9Y468. hit rate 0.66% among 230,000. AID 485360. AlphaScreen L3MBTL1–H3K9me1 peptide binding. Potency, µM (doses to about 57.1 µM), inactives show top-dose activity, negative = inhibition, most hits filed as inhibitors; active = well fitted inhibition curve with a large enough effect; inconclusive = small, poorly fitted or top-dose-only effect; inactive = no such curve, though single readings can be large or run the other way; note: potency is the fitted concentration of half-maximal effect; nearly all actives have a fitted effect of over 60% in size
# Target sequence (Q9Y468 whole entry, looked up): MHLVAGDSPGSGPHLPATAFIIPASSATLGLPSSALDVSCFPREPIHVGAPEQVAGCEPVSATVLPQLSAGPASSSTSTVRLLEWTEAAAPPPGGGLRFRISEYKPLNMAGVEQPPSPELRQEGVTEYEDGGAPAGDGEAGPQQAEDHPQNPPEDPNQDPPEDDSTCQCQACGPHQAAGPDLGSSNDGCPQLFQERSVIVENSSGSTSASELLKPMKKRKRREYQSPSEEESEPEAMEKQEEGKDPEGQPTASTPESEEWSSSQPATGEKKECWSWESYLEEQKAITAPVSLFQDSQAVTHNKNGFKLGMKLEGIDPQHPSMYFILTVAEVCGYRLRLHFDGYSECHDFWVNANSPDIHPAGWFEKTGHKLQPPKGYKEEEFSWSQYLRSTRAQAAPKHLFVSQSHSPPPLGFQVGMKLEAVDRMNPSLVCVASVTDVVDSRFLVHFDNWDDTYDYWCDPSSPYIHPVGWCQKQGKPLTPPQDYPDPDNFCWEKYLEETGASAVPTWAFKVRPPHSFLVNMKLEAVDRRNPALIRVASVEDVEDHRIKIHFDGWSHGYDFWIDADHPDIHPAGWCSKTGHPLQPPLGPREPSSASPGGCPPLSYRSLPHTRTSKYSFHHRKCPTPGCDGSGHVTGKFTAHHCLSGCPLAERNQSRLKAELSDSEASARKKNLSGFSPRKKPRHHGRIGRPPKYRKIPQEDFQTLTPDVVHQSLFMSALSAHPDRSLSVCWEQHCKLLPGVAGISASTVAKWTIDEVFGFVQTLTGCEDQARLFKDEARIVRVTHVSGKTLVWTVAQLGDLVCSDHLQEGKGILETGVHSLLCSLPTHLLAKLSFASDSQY
#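 AlphaScreen proximity signal between nickel-chelate acceptor and streptavidin donor beads (final 10 ug/mL) reports binding of 50 nM L3MBTL1 to 75 nM biotin-H3 K9me1 peptide; complex incubated with compounds 30 min at room temperature; cefsulodin titration as control.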
# KDM4E inh = inhibitors of human JMJD2E histone demethylase. B2RXH2. JMJD2E catalytic domain, FDH-coupled NADH fluorescence (FDH is formaldehyde dehydrogenase). Potency, µM (top dose mostly 57.1 µM), for inactives: top-dose activity change, negative = inhibition, usual class: inhibitors. hit rate 1.6% among 230,000. AID 2147; active = well fitted inhibition curve with a large enough effect, not every such curve was filed as active; inconclusive = small, poorly fitted or top-dose-only effect, or another doubt; inactive = no such curve, though single readings can be large or run the other way;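 note: potency is the fitted concentration of half-maximal effect; 0% = wells with enzyme and -100% = buffer wells without enzyme; nearly all actives have a fitted effect of over 50% in size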
# Numbers without * were called inactive; ? = inconclusive; . = not tested or not shown; [ ] = remark or other dose. This excerpt belongs to a sample that is enriched for hits. Cut-off read from the data, not from the text of the source, unless noted: active = activity change below about -65%; inconclusive = mostly about -30% to -63%; inactive = weaker than that. Unless noted, % is set by controls: 0 for no effect and ±100 for the full control effect.
SMILES,Six1-Eya2 blk,CtBP-E1A inh,L3MBTL1 inh,KDM4E inh
COc1ccc(CSCC(=O)N/N=C/c2ccccc2O)cc1,-18,-15,2%,32µM*
Cc1nnc(NC(=O)C2CCN(S(=O)(=O)c3cc([N+](=O)[O-])ccc3Cl)CC2)o1,-69*,-82*,25µM*,.
O=C(O)c1ccccc1C(=O)Nc1n[nH]c(=S)s1,0,1,?,4µM*
O=C(COC(=O)C1CC(=O)N(Cc2ccccc2)C1)c1ccc(Br)cc1 (stereo not drawn),5,23,3%,5%
CCN(Cc1ccncc1)Cc1c(O)ccc2cc(Br)ccc12,4,20,-17%,7.1µM*
O=[N+]([O-])c1ccc(N/N=C/c2cccc(O)c2O)c(S(=O)(=O)N2CCOCC2)c1,-21,-4,-9%,14µM*
COc1ccc(C2=NN(C3=NN=C(N)Cc4ncnn43)C(O)(C(F)(F)F)C2)cc1 (stereo not drawn),-68*,-86*,24%,?
O=[N+]([O-])c1ccc(C=NNC(=S)Nc2ccc(F)cc2)cc1,16,0,.,.
O=C(O)c1cc(O)c2c(c1)C(=O)c1cc(O)cc(O)c1C2=O,?,-16,2.5µM*,-19%
CC(=O)Nc1ccc(C(=O)Nc2nc(-c3cccnc3)cs2)cc1,-6,-13,7%,?
CCc1cc(C(=O)Cc2cnn(-c3ccccc3)c2)c(O)cc1O,-1,-8,-14%,?
O=C(COC(=O)C1CC(=O)N(Cc2ccco2)C1)c1ccc(OC(=O)c2ccco2)cc1 (stereo not drawn),?,0,18µM*,3%
C=CCC(C)(Nc1ccccc1)C(=O)OCC (stereo not drawn),.,.,.,-3%
NC1=NC(=Nc2cccc(S(N)(=O)=O)c2)c2ccccc21,-3,.,8%,4%
O=[N+]([O-])c1cc([N+](=O)[O-])c2cccnc2c1Oc1ccccc1O,-65*,?,?,22µM*
Cc1cc(O)c(-c2cc(C(=O)Nc3ccc(S(=O)(=O)N4CCOCC4)cc3)[nH]n2)cc1C,?,-72*,2%,1%
CCCCCCCCCCCCCCCCCCOC[C@@H](O)COP(=O)([O-])OCC[N+](C)(C)C,.,.,.,-1%
NNC(=O)CSc1cccc2cccnc12,-7,9,-10%,-6%
Cc1cc([N+](=O)[O-])ccc1-c1ccc(C2Nc3ccccc3C(=O)N2O)o1 (stereo not drawn),-13,-17,-5%,28µM*
COC(=O)C1=C(C)[C@H](O)[C@@H](C)[C@](C)(c2cc(OC)c(C)c(OC)c2COc2ccccc2)O1,.,.,.,2%
C=CCC(O)c1ccccc1 (stereo not drawn),.,.,.,16%
CC(=O)c1nnn(-c2cccc(C#N)c2)c1C,-3,-4,.,-3%
COc1ccc(/C=N/NC(=O)CN(Cc2ccccc2)S(=O)(=O)c2ccc3c(c2)OCCO3)cc1,-65*,-4,-7%,7%
COc1ccc(O)c(/C=N/NC(=O)CSc2nnc(C)n2-c2ccccc2)c1,?,?,4%,22µM*
COC(=O)C1=C(C(=O)OC)[C@@H]2Nc3ccccc3[C@@]23C[C@@H](C(=O)OC)N(S(=O)(=O)c2ccc(C#N)cc2)C3=N1,.,.,.,3%[11.4 µM]
SMILES,Six1-Eya2 blk,CtBP-E1A inh,L3MBTL1 inh,KDM4E inh
O=C(Nc1ccc2[nH]c(=S)sc2c1)c1ccccc1,-2,-8,6%,-29%
CCOC(=O)c1c(C)[nH]c(C(=O)OCc2nc3ccsc3c(=O)[nH]2)c1C,-20,-8,.,.
COc1cc([N+](=O)[O-])cc(/C=N/NC(=O)Cn2nc(C)cc2C)c1O,-91*,?,?,7.1µM*
N#C/C(=C\c1coc2ccc(O)cc2c1=O)C(=O)Nc1nc2ccccc2s1,-75*,-87*,.,?
Cc1ccc(-n2nc(C)c3c2OC(N)=C(C#N)C3c2ccc(F)cc2)cc1 (stereo not drawn),-5,-10,.,-5%
Nc1nc(Cl)nc2c1ncn2[C@@H]1O[C@H](COP(=O)(O)OP(=O)(O)OP(=O)(O)O)[C@H](O)[C@H]1O,.,.,.,1%
Cc1cc(C)nc(N/N=C/c2sccc2C)n1,5,2,-6%[11.4 µM],-21%
CC1=C(C(=O)Nc2ccccc2)C(c2ccc[nH]2)n2ncnc2N1 (stereo not drawn),.,.,1.6µM*,.
O=c1[nH]c2ccccc2c2nc3ccccn3c12,?,?,3%,?
COc1ccc2c(c1)C(=O)[C@@H](OC(=O)NC1CCCC1)[C@H](c1ccc(OC)c(Br)c1)O2,.,.,.,-7%
O=C(Nc1ccc(F)c(Cl)c1)c1cc(C2CCCN(S(=O)(=O)c3cccc4cccnc34)C2)on1 (stereo not drawn),-4,0,.,.
O=C(Nc1ccc(OC(F)(F)F)cc1)c1ccccc1-n1cnnn1,0,1,-8%,.
C/C(=N\Nc1ccc(Cl)c(C(=O)O)c1)c1ccc(N2CCOCC2)cc1,-8,-9,.,.
Cc1ccc(Cl)cc1Nc1nc(-c2sc(NC(=O)c3ccco3)nc2C)cs1,-4,-6,-10%,25µM*
COc1ccccc1NC(=O)C(C)OC(=O)C(C)SCC(=O)Nc1ccc(C)cc1 (stereo not drawn),-6,8,2%,.
CCCCC(=O)NC(c1ccc(OC)cc1)c1ccc2cccnc2c1O (stereo not drawn),-7,18,.,.
CCN(Cc1nc2ccccc2c(=O)[nH]1)Cc1nc2cc(OC)c(OC)cc2c(=O)[nH]1,-18,-18,16%,?
C/C(=N\NC(=O)c1ccc(Cl)cc1)c1ccccn1,-90*,?,?,.
Cn1c(=O)c(NCCO)c2c3c(cccc31)C(=O)c1ccccc1-2,?,-69*,10%[11.4 µM],-2%
NC(c1ccccc1)c1csc(Nc2ccccn2)n1 (stereo not drawn),-89*,-90*,.,.
S=c1[nH]nc(-c2ccc(Cl)cc2)n1/N=C/C=C/c1ccco1,-15,-6,28µM*,?
O=C1NN(c2ccc(Cl)cc2)C(=O)/C1=C\c1ccc(-c2cccc(C(=O)O)c2)o1,-8,2,.,-30%
CC[n+]1ccc(C)c2cc(P(=O)(c3ccccc3)c3ccccc3)ccc21,3,-15,.,25µM*
COc1ccc(C)cc1N=Nc1ccc(O)c2ncccc12,-95*,.,.,25µM*
CN(C)c1ccc(/C=N/NC(=O)CNC(=O)c2ccc3c(c2)OCCO3)cc1,-5,-12,.,?
CCN(CC(=O)Nc1cc(C)c(Cl)cc1OC)CC(=O)NC1CCS(=O)(=O)C1 (stereo not drawn),5,3,.,-2%
CN(C)c1ccc(NC(=O)CC(NCc2ccccn2)C(=O)O)cc1 (stereo not drawn),-92*,7,13µM*,4%
N[C@@H](C(=O)O)c1cc(O)ccc1Cl,.,.,.,-25%
COC(=O)CSc1nc2sc3c(c2c(=O)n1-c1ccc(OC)cc1)CCN(C)C3,0,1,.,.
